In ChEMBL document CHEMBL3988442, “University of Dundee, Small-Polar-MMV Screening Library” (2021):
About 13,000 (27%) of roughly 48,000 compounds showed an effect of 50% or more. The list shows a part of the results.

These molecules were tested on Wolbachia pipientis (assay: Anti-Wolbachia Cell-Based Screen). Conditions: 5 µM.
Type: functional
Parameters: scale not given: in the data most compounds retested in dose-response had high values

SMILES | Percent Effect [%]
O[C@H]1[C@H](n2cc(-c3cccnc3)nn2)c2ccccc2C12CCNCC2 | 12.4
CN(CCc1ccccn1)[C@@H]1CCN(c2cccc(C#N)n2)C[C@H]1O | 16.97
CCN(CC)C(=O)c1ccn(COc2cc(C)cc(C)c2)n1 | 11.03
CCN(C(=O)C(C)C)C(c1cccnc1)c1ccc2c(c1)CCO2 (configuration not stated) | 4.729
CCn1c(CN(C)CC(=O)N(C)C)nc2c(F)cccc21 | -12.46
CN(C)c1ccc2c(c1)CN(C(=O)c1cnccn1)C2c1cnco1 (configuration not stated) | 6.67
CC(C)CC(C)(CNC(=O)c1cnccn1)NC(=O)c1cnccn1 (configuration not stated) | 15.43
Cc1cnn(C2CN(Cc3noc(C)n3)C2)c1 | 14.64
CC(Cn1ccnc1)NC(=O)NCCNC(=O)C(C)C (configuration not stated) | -18.32
Cc1cc2ncn(C[C@]3(O)CCCN4CCCC[C@@H]43)c2cc1C | 111.8
O=C(NCC1CCOCC1)[C@@H]1C[C@@H]2[C@@H](CCN2Cc2nccs2)O1.O=C(O)C(F)(F)F | 97.65
Cc1ccc2nc(N3CCN(CC(=O)NC(C)C)CC3)cc(C)c2c1 | 5.586
Cn1c(NC(=O)CNC(=O)C2CCCC2)nc2cc(Cl)ccc21 | 10.58
CC(C)Oc1cccc(C(=O)C2CCCN(C(=O)c3ccnn3C)C2)c1 (configuration not stated) | -5.247
CC1CCc2sc(C(=O)Nc3cnn(C)c3)cc2C1 (configuration not stated) | 18.64
CN1CCCC(N2CCN(c3cc(C(F)(F)F)ccn3)CC2)C1 (configuration not stated) | -11.03
Fc1cccc(C2CCCCN2Cc2nc(-c3cnccn3)no2)c1 (configuration not stated) | -8.906
CCOCCNC(=O)Nc1ccc(OCc2noc(C3CC3)n2)cc1 | -0.9885
CC(C)Oc1cccc(Cc2nc3c([nH]2)CCCNC3=O)c1 | 11.57
Cc1nn(C)c(N(C)C)c1CNCC(O)COc1ccc(F)cc1 (configuration not stated) | -24.06
CCN(CC1CCOC1)S(=O)(=O)Cc1ccccc1Cl (configuration not stated) | -1.168
CC(O)CN1CCN(C(=O)c2cccc3[nH]ncc23)CC1 (configuration not stated) | 5.765
CCOc1ccnc(N2CCN(C(=O)c3cccc(C#N)c3)CC2)n1 | 3.478
CCN1CCCCC1C(=O)N1CCN(C(=O)OC)CC1 (configuration not stated) | 100.7
Cn1nc2c(c1NC(=O)c1ccc(C3CCCN3C3CCC3)s1)CCC2 (configuration not stated) | 91.78
Cc1ccc(CN2CCC3(CC2)CCN(C(=O)c2cccnc2)C3)o1.O=C(O)C(F)(F)F | 93.46

SMILES | Percent Effect [%]
O=C(N1CCCC1)C12CC(CN1Cc1nccs1)C2 | -16.8
Cc1cnn(CC2CN(Cc3nccn3C)CCO2)c1 (configuration not stated) | -4.713
CC1c2ncc(Cn3cncn3)n2CCN1C(=O)c1ccsc1 (configuration not stated) | 106
O=C(C(CNCc1ccsc1)c1ccccc1)N1CCOCC1 (configuration not stated) | 2.12
COCC(=O)Nc1cc(S(=O)(=O)C(F)(F)F)ccc1OC | 4.656
CCC(CNC(=O)NC1CCN(C)CC1)Oc1ccccc1Cl (configuration not stated) | 5.674
Cn1cnc2c1CCN(Cc1nc(Cc3ccccc3)no1)C2 | -6.335
Cn1ncnc1CCNC(=O)c1cc(Cl)c(Cl)n1C | -10.92
Cc1ccn(-c2ccc(NCc3cccnc3N3CCCCC3)nn2)n1 | -6.636
Cc1noc(C)c1CNc1ccc2nc(C3CC3)sc2c1 | -3.579
COCC(=O)N1CCOC(c2cccc(-c3cncnc3)n2)C1 (configuration not stated) | 151.1
COCc1noc(C2(c3cccc(Cl)c3)CCOCC2)n1 | -3.313
O=C(O)C(F)(F)F.O=C([C@H]1CCS(=O)(=O)[C@@H]2CN(CCc3ccccc3)C[C@H]12)N1CCCC1 | -9.586
Nc1nc2c(c(N3CCCC3)n1)CCN(Cc1ccccn1)CC2 | 7.613
NC(=O)CN1CCC(NC2CCCCc3ccccc32)CC1 (configuration not stated) | -5.758
O[C@H]1CN(CCCOc2ccccc2F)CC[C@@]12CCCO2 | 134.4
COCCNC(=O)c1ccc2ccc(N(C)CC3CC3)n2c1 | 103.1
Cc1ccc(C)c(CNC(=O)NC(C)(C(=O)O)c2ccco2)c1 (configuration not stated) | 3.789
CC1(C)CN(C(=O)Nc2ccc(Cn3cccn3)cc2)CCO1 | -0.352
COC1CCN(S(=O)(=O)N2CCCC2c2ccco2)CC1 (configuration not stated) | -19.32
COc1ncc(NS(=O)(=O)c2ccc(F)c(F)c2)c(OC)n1 | -5.769
CCCN1CCC(CNC(=O)C2(c3cc(C)cc(C)c3)CCC2)C1 (configuration not stated) | 132
CCNc1ncc(C(=O)NCCc2csc(-c3ncccn3)n2)cn1 | -22.07
O=C(O)C(F)(F)F.c1coc(CN2CCO[C@H]3[C@H](OCC4CC4)CC[C@@H]32)c1 | 120.5
Fc1ccc(CN2CCC3(CCN(Cc4nccs4)CC3)C2)cc1.O=C(O)C(F)(F)F.O=C(O)C(F)(F)F | -8.456
CCc1cn[nH]c1C1CCN(C(=O)c2cccc(O)c2C)CC1 | -3.715
